Measurements reported in the supplement of paper PMC11732987, “Enantioselective OTUD7B fragment discovery through chemoproteomics screening and high-throughput optimisation” (Communications Chemistry, 2025).

Experiments:
Assay in all cases: log2 ratio of Biotin-Ahx-Ub-VS probe labelling (fragment/DMSO); higher = less target engagement (more negative = stronger competition), active = hit call of the paper (q ≤ 0.05, log2 ratio ≤ -1)
Settings in all cases: compound concentration: 200 uM; treatment time: 3 h
OTUD6B = biological target: T1, OTUD6B (UniProt Q8N6M0)
T1 sequence (whole entry): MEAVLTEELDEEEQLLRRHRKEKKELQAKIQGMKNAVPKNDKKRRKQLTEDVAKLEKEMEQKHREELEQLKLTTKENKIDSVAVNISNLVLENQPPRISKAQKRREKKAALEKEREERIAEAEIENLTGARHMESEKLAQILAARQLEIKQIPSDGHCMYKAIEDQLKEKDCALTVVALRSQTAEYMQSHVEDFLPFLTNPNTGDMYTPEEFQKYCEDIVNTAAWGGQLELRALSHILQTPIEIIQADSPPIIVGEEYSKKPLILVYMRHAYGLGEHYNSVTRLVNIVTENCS
Outline: (§1)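 HEK293T lysate (495 µg per sample, in Tris/CHAPS/IGEPAL buffer with protease inhibitors) was treated in triplicate with fragment at 200 µM or with DMSO for 3 h. It was then treated with Biotin-Ahx-Ub-VS (0.5 µM final) for 1 h. Labelled DUBs were NeutrAvidin-enriched, digested with LysC and trypsin, and run by diaPASEF LC-MS/MS. Spectronaut label-free quantities were global-median-normalised. Values are average log2 ratios fragment/DMSO by unpaired t-test, using proteins with ≥2 unique peptides.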

OTUD7B = biological target: T2, OTUD7B (UniProt Q6GQQ9)
T2 sequence (whole entry): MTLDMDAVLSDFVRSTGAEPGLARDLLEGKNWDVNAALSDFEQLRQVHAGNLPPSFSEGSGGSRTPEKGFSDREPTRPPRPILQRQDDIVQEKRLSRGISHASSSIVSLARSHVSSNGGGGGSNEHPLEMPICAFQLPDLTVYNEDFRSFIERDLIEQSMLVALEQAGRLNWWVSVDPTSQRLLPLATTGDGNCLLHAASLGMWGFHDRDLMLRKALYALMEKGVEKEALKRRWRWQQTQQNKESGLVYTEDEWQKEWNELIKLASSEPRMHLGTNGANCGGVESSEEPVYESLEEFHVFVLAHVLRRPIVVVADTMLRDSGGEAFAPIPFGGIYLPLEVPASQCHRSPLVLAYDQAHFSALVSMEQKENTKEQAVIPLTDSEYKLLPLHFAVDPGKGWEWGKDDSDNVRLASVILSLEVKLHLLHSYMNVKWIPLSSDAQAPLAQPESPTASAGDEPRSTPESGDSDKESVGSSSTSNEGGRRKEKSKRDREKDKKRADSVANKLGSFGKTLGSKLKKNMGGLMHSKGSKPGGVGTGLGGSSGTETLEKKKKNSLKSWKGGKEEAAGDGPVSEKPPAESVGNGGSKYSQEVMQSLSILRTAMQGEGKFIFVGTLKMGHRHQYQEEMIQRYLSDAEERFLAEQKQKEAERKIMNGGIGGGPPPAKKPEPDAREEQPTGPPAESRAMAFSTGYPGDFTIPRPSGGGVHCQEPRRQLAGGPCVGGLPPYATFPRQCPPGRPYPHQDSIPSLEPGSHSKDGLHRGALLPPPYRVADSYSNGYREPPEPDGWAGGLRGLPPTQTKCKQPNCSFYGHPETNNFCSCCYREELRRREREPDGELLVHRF
Outline: as §1

PRPF8 = PRPF8 (UniProt Q6P2Q9)
Outline: as §1

PSMD7 = biological target: T3, PSMD7 (UniProt P51665)
T3 sequence (whole entry): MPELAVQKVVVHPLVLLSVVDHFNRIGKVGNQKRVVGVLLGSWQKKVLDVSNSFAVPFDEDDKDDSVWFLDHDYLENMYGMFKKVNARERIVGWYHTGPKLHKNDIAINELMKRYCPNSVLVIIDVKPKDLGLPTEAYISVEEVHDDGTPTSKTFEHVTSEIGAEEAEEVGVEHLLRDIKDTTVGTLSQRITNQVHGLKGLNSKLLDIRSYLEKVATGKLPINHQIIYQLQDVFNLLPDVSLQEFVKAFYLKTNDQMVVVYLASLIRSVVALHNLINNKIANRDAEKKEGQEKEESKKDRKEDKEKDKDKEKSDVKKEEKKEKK
Outline: as §1

UCHL1 = UCHL1 (UniProt P09936)
Sequence of UCHL1 (P09936 whole entry, looked up): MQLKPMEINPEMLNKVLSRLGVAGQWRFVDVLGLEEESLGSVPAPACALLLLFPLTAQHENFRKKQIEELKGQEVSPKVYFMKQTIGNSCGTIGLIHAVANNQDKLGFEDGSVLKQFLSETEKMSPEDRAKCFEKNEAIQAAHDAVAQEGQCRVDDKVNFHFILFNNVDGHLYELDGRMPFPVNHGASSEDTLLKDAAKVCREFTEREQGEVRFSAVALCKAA
Outline: as §1

UCHL3 = biological target: T4, UCHL3 (UniProt P15374)
T4 sequence (whole entry): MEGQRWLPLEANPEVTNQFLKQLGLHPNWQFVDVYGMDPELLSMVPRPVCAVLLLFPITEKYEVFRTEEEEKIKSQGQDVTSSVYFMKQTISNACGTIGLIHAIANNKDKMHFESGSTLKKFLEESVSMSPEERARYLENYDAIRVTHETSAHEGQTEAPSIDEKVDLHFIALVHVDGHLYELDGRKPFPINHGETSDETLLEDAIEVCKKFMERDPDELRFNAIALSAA
Outline: as §1

UCHL5 = biological target: T5, UCHL5 (UniProt Q9Y5K5)
T5 sequence (whole entry): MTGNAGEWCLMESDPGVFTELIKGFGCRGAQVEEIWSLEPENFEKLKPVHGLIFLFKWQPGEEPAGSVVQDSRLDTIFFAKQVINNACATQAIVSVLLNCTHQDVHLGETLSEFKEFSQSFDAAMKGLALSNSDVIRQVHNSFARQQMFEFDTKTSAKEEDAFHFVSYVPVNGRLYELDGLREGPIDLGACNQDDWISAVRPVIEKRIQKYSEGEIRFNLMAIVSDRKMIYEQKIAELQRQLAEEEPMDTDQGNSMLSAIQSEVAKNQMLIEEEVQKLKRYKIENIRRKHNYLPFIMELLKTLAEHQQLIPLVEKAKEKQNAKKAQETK
Outline: as §1

USP10 = USP10 (UniProt Q14694)
Sequence of USP10 (Q14694 whole entry): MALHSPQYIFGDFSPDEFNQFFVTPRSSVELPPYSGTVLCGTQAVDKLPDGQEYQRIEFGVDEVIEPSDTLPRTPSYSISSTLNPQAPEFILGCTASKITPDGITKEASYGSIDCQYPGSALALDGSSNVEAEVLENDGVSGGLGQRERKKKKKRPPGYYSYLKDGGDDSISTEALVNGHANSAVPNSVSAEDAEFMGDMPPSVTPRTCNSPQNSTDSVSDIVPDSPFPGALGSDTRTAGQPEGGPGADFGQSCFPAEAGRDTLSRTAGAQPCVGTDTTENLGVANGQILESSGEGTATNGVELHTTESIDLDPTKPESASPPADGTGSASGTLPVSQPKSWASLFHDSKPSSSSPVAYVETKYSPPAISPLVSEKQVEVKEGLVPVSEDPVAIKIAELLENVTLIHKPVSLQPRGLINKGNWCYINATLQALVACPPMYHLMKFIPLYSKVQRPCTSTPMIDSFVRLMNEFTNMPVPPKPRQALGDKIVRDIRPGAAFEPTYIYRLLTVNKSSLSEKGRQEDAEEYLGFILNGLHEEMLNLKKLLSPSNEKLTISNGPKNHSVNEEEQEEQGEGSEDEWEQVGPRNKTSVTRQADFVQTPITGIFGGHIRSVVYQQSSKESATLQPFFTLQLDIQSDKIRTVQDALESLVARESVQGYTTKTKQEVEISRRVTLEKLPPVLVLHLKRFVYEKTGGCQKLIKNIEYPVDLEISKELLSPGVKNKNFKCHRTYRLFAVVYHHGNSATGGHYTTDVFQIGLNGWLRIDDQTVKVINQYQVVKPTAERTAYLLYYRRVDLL
Outline: as §1

USP15 = biological target: T6, USP15 (UniProt Q9Y4E8)
T6 sequence (whole entry): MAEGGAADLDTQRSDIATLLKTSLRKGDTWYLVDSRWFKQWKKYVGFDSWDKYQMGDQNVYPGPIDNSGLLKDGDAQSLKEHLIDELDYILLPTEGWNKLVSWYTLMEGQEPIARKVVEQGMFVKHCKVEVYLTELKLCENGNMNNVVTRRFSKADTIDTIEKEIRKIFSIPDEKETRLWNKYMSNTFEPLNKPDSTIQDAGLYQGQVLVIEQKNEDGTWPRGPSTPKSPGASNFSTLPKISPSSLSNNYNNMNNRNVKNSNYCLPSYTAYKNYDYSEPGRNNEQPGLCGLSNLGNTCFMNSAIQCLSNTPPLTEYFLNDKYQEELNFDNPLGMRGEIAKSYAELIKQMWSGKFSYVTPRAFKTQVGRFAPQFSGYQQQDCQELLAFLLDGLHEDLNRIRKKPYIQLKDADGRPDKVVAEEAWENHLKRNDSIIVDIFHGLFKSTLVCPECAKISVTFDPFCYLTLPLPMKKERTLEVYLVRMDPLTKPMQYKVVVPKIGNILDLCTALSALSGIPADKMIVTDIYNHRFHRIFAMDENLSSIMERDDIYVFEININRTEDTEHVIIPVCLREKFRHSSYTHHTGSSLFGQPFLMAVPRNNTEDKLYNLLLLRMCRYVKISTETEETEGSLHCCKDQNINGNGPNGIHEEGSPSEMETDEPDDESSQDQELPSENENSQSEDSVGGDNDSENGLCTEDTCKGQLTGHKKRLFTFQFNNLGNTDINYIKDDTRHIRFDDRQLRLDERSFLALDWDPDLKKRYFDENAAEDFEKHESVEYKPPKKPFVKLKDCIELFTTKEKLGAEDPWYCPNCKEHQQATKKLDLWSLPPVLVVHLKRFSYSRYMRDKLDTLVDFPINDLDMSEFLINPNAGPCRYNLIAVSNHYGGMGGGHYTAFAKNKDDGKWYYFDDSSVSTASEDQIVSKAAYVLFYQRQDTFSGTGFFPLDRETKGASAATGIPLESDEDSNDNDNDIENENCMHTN
Outline: as §1

USP16 = USP16 (UniProt Q9Y5T5)
Sequence of USP16 (Q9Y5T5 whole entry, looked up): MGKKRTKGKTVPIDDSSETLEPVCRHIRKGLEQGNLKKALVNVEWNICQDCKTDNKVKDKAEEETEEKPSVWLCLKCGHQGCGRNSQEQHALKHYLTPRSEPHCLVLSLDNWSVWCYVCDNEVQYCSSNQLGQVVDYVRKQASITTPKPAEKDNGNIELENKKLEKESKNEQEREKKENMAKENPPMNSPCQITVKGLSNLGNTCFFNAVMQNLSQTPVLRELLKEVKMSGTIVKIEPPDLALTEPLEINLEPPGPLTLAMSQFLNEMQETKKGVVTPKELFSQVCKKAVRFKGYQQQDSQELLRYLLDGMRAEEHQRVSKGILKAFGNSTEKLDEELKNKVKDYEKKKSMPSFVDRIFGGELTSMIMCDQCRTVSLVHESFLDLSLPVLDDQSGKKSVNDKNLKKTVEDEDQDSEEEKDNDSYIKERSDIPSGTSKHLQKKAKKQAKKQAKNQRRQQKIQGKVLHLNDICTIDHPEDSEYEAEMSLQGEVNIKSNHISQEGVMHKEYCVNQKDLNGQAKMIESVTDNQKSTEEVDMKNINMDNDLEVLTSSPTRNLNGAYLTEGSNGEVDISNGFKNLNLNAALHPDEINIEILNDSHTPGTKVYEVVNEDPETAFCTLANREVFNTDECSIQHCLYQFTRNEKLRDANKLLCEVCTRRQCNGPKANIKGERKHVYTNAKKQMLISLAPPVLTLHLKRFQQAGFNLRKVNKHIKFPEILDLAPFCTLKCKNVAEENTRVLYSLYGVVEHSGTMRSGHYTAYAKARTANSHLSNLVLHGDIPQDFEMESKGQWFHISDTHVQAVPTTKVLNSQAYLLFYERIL
Outline: as §1

Measured: log2 ratio of Biotin-Ahx-Ub-VS probe labelling

N#Cc1cnn(-c2ccccc2)c1NC(=O)CCl
active: OTUD7B -1.83 | UCHL1 -1.35
inactive: OTUD6B -0.394 | PRPF8 -0.0739 | PSMD7 -0.397 | UCHL3 0.168 | UCHL5 -0.235 | USP10 -0.0214 | USP15 -0.516 | USP16 -0.0136
